The structures appear in SMILES notation. Hit rate of the full screen: of about 56,000 compounds, about 710 (1.3%) were called active. The sample as a whole holds a higher share of actives than the screen did. Unmarked numbers belong to inactive results.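 How the source made its calls: active means inhibition above the mean inhibition of all tested compounds plus 3 SD (cut at about 28% in these data); inactive means the rest.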

The assay can be described thus: Jurkat cell viability reduction – Jurkat E6.1, 60K MLSMR library, cytotoxicity control, primary screen (AID 463). Conditions: Jurkat E6.1 viability, ATP luminescence, 48 h; at 4 µM; hits give high values.
Consider `CC1(C)CC(=O)C(C=NCCC2=CCCCC2)=C(O)C1`, for which the inhibition is 2%.

Consider `COC(=O)COc1ccc(S(=O)(=O)N2CCOCC2)cc1`, for which the inhibition is -6.6%.

Take `C=CCn1c(=N)n(CC(O)COc2ccc(OC)cc2)c2ccccc21` (stereo not drawn): the inhibition was -0.5%. The same measure for `CCOC(=O)C1=C(C)N=c2s/c(=C\C(=O)OC)c(=O)n2C1c1ccc(OC)cc1` (stereo not drawn): 6%; for `Cc1ccc(S(=O)(=O)NCc2csc(C)n2)c(C)c1`: -3.9%; for `COc1ccccc1NC(=O)CN1CCN(S(=O)(=O)c2ccc(Br)cc2)CC1`: -0.3%. As to `C=CCSc1nc2c(c(=O)[nH]1)C(C(C)C)C(C#N)=C(N)O2` (stereo not drawn), the inhibition is 0.8%. For the molecule `O=C(COc1ccccc1Cl)Nn1cnnc1`, the inhibition was 4.2%.

`CCOc1cc(NC(=O)c2ccco2)c(OCC)cc1NC(=O)COc1ccccc1`: the inhibition is 0.4%. The same measure for `CC1CCCCN1S(=O)(=O)c1ccc(C(=O)Nc2nnc(-c3cccs3)o2)cc1` (stereo not drawn): 101% (active); for `O=C(CSc1nc2c(cnn2-c2ccc(F)cc2)c(=O)[nH]1)N1CCCCCC1`: 2.5%; for `O=S(=O)(Nc1ccc2nc(-c3ccco3)[nH]c2c1)c1ccccc1`: 4.2%. As to `O=c1c2ccccc2nc(CSc2nnnn2-c2ccccc2)n1-c1ccccc1`, the inhibition is -1.7%. For the molecule `Cc1ccccc1CN1CCN(C(=O)c2cccc(F)c2)CC1`, the inhibition is -5%. Then `COc1ccc(NC(=O)c2cccc(NC(=O)c3ccco3)c2)c(OC)c1`, with -4.5%. For `Nc1nnc(SCCN2C(=O)c3ccccc3S2(=O)=O)s1`, the inhibition was -1%.

On to `CCCOC(=O)c1[nH]c2c(c1C)C(=O)CC(c1cc(OC)c(OC)c(OC)c1)C2` (stereo not drawn), for which the inhibition is 45.9% (active).

Turning to `COC(=O)COc1ccc(S(=O)(=O)Nc2ccc(NC(C)=O)cc2)cc1`, the inhibition was -9.6%.

In the case of `CCC(=O)c1ccc(OCC(O)CN2C(=O)NC(C)(C)C2=O)cc1` (stereo not drawn), the inhibition is -6.4%. Turning to `COCCn1c(SCC(=O)Nc2cc(Cl)ccc2OC)nc2c(c1=O)SC(C)C2` (stereo not drawn), the inhibition was 6.8%. The same measure for `Cc1nnc(NC(=O)CSc2nccn2-c2cccc(C)c2C)s1`: 71.5% (active); for `CCOC(=O)c1cnc(SCC(=O)NCc2ccco2)nc1N`: -0.1%; for `O=C(c1ccccc1)c1cccn1CC(=O)N1CCN(c2ccc(F)cc2)CC1`: -0.4%. Then `COc1cccc(OC)c1C(=O)Nc1nnc(C(C)C)s1`, with 5.1%; and `CCN(CC)S(=O)(=O)c1cccc(C(=O)Nc2ccccc2)c1`, with 29.7% (active); and `O=C(Nc1nc(-c2ccncc2)cs1)C1COc2ccccc2O1` (stereo not drawn), with 7.3%.

In the case of `CC(=O)Oc1ccc2c(C)c(CC(C)O)c(=O)oc2c1` (stereo not drawn), the inhibition was -1.3%. For `c1cnn(-c2cc(N3CCOCC3)ncn2)c1`, the inhibition was -0.2%. Regarding `CC(C)CNC(=O)c1cc(-c2ccc(Br)cc2)on1`, the inhibition is 1.8%. Take `CCOC(=O)CSC1=C(C#N)C(c2sccc2C)CC(=O)N1` (stereo not drawn): the inhibition was 93.2% (active). As for `COc1ccc(-c2cc(C(F)(F)F)n3nc(C(=O)N4CCOCC4)c(Cl)c3n2)cc1`, the inhibition is -9.2%. Then `Cc1cccc(NC(=O)COc2ccccc2C)n1`, with 8.1%; and `COc1cc(NS(=O)(=O)c2ccc(NC(C)=O)cc2)cc(OC)c1`, with 37.3% (active); and `CC(=O)Nc1ccc(S(=O)(=O)Nc2cccc(NC(=O)C(C)(C)C)c2)cc1`, with 7.9%. Then `CC(C)(O)C#Cc1ccc(C(=O)N2CCC(C(N)=O)(N3CCCCC3)CC2)cc1`, with -6.2%; and `COc1ccc(N(Cc2cc3cc(OC)ccc3[nH]c2=O)S(C)(=O)=O)cc1`, with 8.7%; and `Cn1c(CN2CCOCC2)nc2cc(NC(=O)c3ccc(Cl)cc3)ccc21`, with 86.9% (active). In the case of `CCOC(=O)c1[nH]c2c(c1C)C(=O)CC(c1ccc(N(C)C)cc1)C2` (stereo not drawn), the inhibition is 1%. Then `Cc1ccc(OCC(=O)Nc2ccc(-c3nc4ncccc4o3)cc2)cc1`, with -9.9%; and `CCn1nnc(NC(=O)c2cc(Cl)c(OC)c(Cl)c2)n1`, with -2%; and `C=CCNC(=O)CCCOc1cccc(C)c1`, with 4.8%. Turning to `CCN(CC)S(=O)(=O)c1cccc(C(=O)NCC(=O)OCC(=O)NCc2ccccc2)c1`, the inhibition was -5.9%. Then `Cc1oc(-c2ccccc2F)nc1CS(=O)(=O)CC(=O)NCCCN(C)C1CCCCC1`, with 5%; and `COc1ccc(Nc2oc(-c3ccccc3Cl)nc2C#N)cc1`, with 85.4% (active); and `COc1nc(Oc2ccc(=O)n(C)n2)nc(N(C)C)n1`, with 4.9%. The same measure for `COC(=O)c1ccc(OC(=O)c2nn(C)cc2Cl)c(OC)c1`: 2.9%; for `CC(=O)Nc1cccc(Oc2cc(C#N)c(C#N)cc2N2CCOCC2)c1`: 1.2%.

On to `O=C1N(Cc2ccc3c(c2)OCO3)c2ccccc2C1(O)c1c[nH]c2ccccc12` (stereo not drawn), for which the inhibition is -8.9%. The same measure for `CCOC(=O)N1CCN(C(=O)C2CC(c3ccc(F)cc3)=NO2)CC1` (stereo not drawn): -1.7%; for `CCOC(=O)N1CCN(S(=O)(=O)c2ccc(C(=O)Nc3ccc(F)cc3F)cc2)CC1`: 84.2% (active); for `CCOCCCNC(=O)Cc1cc(=O)[nH]c(=O)[nH]1`: -4.5%. As to `COc1ccc2[nH]c3ccc(OC)cc3c2c1`, the inhibition is -4.4%.

Consider `CCN1CCCC1CNc1ncnc2c1[nH]c1ccc(F)cc12` (stereo not drawn), for which the inhibition is 3.2%. The same measure for `CC1CCCN(Cc2nc3c(c(=O)n(C)c(=O)n3C)n2Cc2cccc3ccccc23)C1` (stereo not drawn): -3.6%; for `COc1ccc(N2C(=O)CN=C2Nc2cccc(C)c2C)cc1OC`: -3%. Then `COc1ccc(-c2n[nH]c(C)c2-c2ccc(OC)c(OC)c2)c(O)c1`, with 52% (active). Then `COc1cccc(N2CCN(C(=O)C3CCCN(S(=O)(=O)c4cnc[nH]4)C3)CC2)c1` (stereo not drawn), with 0.4%; and `CCC(=O)Nc1ccc2c(c1)nc(CCN1CCN(C)CC1)n2C`, with 7.5%; and `CCn1c(=N)c(S(=O)(=O)c2ccc(F)cc2)cc2c(=O)n3ccccc3nc21`, with -7%. Consider `Cc1ccc(S(=O)(=O)NC(=O)N2CCCC(C)(C)C2)cc1`, for which the inhibition was -5.4%. Then `Cc1cc(/C=N/n2cnnc2)c(C)n1-c1ccc2ncccc2c1`, with 1%; and `CCOc1ccc(Cn2nnc(C(=O)NCc3ccccc3)c2N)cc1`, with 2.3%; and `CCOc1cc(N2CCOCC2)c(OCC)cc1NC(=O)COc1cccc2cccnc12`, with 37.5% (active).

`CC(Nc1nc(N2CCCC2)nc2ccccc12)c1ccccc1` (stereo not drawn): the inhibition is 4.2%. Then `CC(C)NS(=O)(=O)c1ccc(NC(=O)c2cccnc2)cc1`, with 0.7%; and `CCOC(=O)c1c(NC(=O)c2ccc(Br)o2)sc2c1CCCC2`, with 6.2%; and `O=C1c2ccccc2-c2ncnc3c(N4CCOCC4)cc(N4CCOCC4)c1c23`, with 6.4%. For the molecule `CCc1ccc(N(CC)c2ncnc3nc[nH]c23)cc1`, the inhibition was 0.9%. Then `COc1ccc(OC)c(N=Cc2c(O)[nH]c3ccccc23)c1`, with -1%.

`Cc1ccccc1Cn1c(=O)[nH]c2ccccc21`: the inhibition was 5.4%.

For `CCOc1cc(C(=O)N2CCc3cc(OC)c(OC)cc3C2)ccc1OC(F)F`, the inhibition is 98.3% (active). Then `CC(=O)OC(C(=O)NCCc1ccccc1)c1cccnc1` (stereo not drawn), with -5.8%; and `Nc1nonc1-c1nc2ccccc2n1CCC(=O)O`, with 1.7%. Consider `COc1ccc(CCNS(=O)(=O)c2ccc(C(=O)NCc3ccco3)cc2)cc1OC`, for which the inhibition was 0.2%. Turning to `CCN(c1ccccc1)S(=O)(=O)c1ccc(N)cc1`, the inhibition is -3.3%.

Regarding `COc1ccc(C2=NOC(C(=O)NCc3ccco3)C2)cc1OC` (stereo not drawn), the inhibition was 85.8% (active). Then `CN(C)c1ccnc2sc3c(=O)n(Cc4ccccc4)cnc3c12`, with 14.6%; and `NC(=O)CSC1=Nc2ccccc2C2=NC(CCC(=O)NCc3ccc(F)cc3)C(=O)N12` (stereo not drawn), with 4.5%; and `O=C(Nc1ccc2c(c1)nc1n2CCCCC1)c1cc(S(=O)(=O)N2CCOCC2)ccc1Cl`, with 34.5% (active). On to `CCOc1c(OC)cc(C2C(C#N)=C(N)Oc3n[nH]c(-c4ccncc4)c32)cc1OC` (stereo not drawn), for which the inhibition was -1.9%. Then `Cc1ccc(S(=O)(=O)N2CCCC2CO)cc1` (stereo not drawn), with -3.1%. The same measure for `Cc1cc(Nc2cccc(F)c2)n2ncnc2n1`: 0.2%; for `COC(=O)c1[nH]c2ccccc2c1NS(=O)(=O)c1ccc(OC)cc1OC`: -1.9%. The same measure for `OCCNCCCCOc1ccccc1F`: 3%.

Consider `O=C(c1cccc(S(=O)(=O)N2CCOCC2)c1)N1CCOCC1`, for which the inhibition was 0%.

With `O=C1CCC(Cc2ccccc2)N1` (stereo not drawn), the inhibition was 0.5%. Then `COc1cc(Cl)c(S(=O)(=O)n2cnc(C)c2)cc1Cl`, with 2.3%; and `CC(C)Cc1cc(C(=O)Nc2cc(Br)ccc2O)no1`, with 60.7% (active). Turning to `CNC(=O)CSc1nnnn1-c1ccc(C)cc1C`, the inhibition is -4.9%. The same measure for `COc1ccc(-n2nnc3c(=O)n(CC(=O)OCc4ccccc4)cnc32)cc1`: 7%; for `Cn1c(=O)cc(OCCCC(=O)N2CCN(Cc3ccc4c(c3)OCO4)CC2)c2ccccc21`: 1.1%.

Take `COc1ccc(Br)cc1S(=O)(=O)N1CCN=C1C`: the inhibition is 2.5%. The same measure for `CCOC(=O)CCc1c(C)c2ccc(OCc3nn[nH]n3)c(C)c2oc1=O`: -2.2%. In the case of `COCCNCCOCCOc1cccc(OC)c1`, the inhibition was 5.4%. Then `O=C(Nc1ccc2c(c1)OCCO2)c1ccncc1`, with 3.8%; and `COc1ccc(C(=O)Nc2ccc(S(=O)(=O)Nc3onc(C)c3C)cc2)cc1OC`, with -3.3%; and `Cc1cc(C)nc(NC(=O)Nc2ccccc2C(F)(F)F)n1`, with 45.2% (active). Turning to `CS(=O)(=O)c1ccc2nc(NC(=O)C3CCCCC3)sc2c1`, the inhibition was 5.6%.

These data come from PubChem BioAssay AID463 (The Scripps Research Institute Molecular Screening Center, 2006).
